Measurements: PubChem BioAssay AID2314 (National Center for Advancing Translational Sciences (NCATS), 2010)
The campaign covered roughly 300,000 compounds. About 37,000 (12%) were called active. This is one part of a sample in which actives are shown more often than they occur. Cut-off read from the data, not from the text of the source: active = max response mostly above about 13% (no sharp cut-off); inactive = mostly below about 14%.

Assay: Cycloheximide Counterscreen for Small Molecule Inhibitors of Shiga Toxin; note: read at 38.3 µM for the half of the compounds with a filed dose; 0% is about no effect
Settings: cell reporter, cycloheximide protein synthesis inhibition counterscreen; hits give high values

Row | SMILES | max response
1 | O=C1CN(C(=O)c2ccccc2F)C(c2ccc(F)cc2)c2cc(F)ccc2N1 (stereo not given) | -4.28% (inactive)
2 | Cc1cc(C)cc(NC(=O)C2CCCN2S(=O)(=O)c2cccc3cccnc23)c1 (stereo not given) | 0.222% (inactive)
3 | CCCCNC(=O)N(O)C1N(/N=C/c2ccccc2O)C(=S)SC1(C)C (stereo not given) | 40.5% (active)
4 | Cc1csc(NC(=O)c2ccc(-c3ccc(Cl)cc3Cl)o2)n1 | 11.3% (inactive)
5 | Cc1ccc(CNCc2ccc3c(c2)OCO3)c(C)c1 | 0.612% (inactive)
6 | CCCC[C@@H]1CN=C(N)N1CCc1cc(C(F)(F)F)cc(C(F)(F)F)c1 | -4.84% (inactive)
7 | Cc1nc2ccc(C(=O)N3CCN(c4ccccc4)CC3)cc2s1 | -1.5% (inactive)
8 | COc1ccc(CCC(C)N2CCc3ccccc3C2)cc1 (stereo not given) | 1.02% (inactive)
9 | Cc1cccc(-n2c(SCC(=O)Nc3cccc(S(=O)(=O)NC4=NCCCCC4)c3)nc3ccccc3c2=O)c1C | -4.44% (inactive)
10 | Cc1nn(CC(=O)NC2CCCCC2)c(=O)c2cccn12 | 10.6% (inactive)
11 | O=C(O)c1ccc2c(=O)n3c(nc2c1)/C(=C/c1ccc(OC(F)F)cc1OC(F)F)CC3 | 1.3% (inactive)
12 | Cn1c(SCc2nc3ccccc3s2)nnc1-c1ccc2c(c1)OCO2 | 39.5% (active)
13 | CNC(=S)N1N=C(c2ccccc2)CC1c1ccc(Br)cc1 (stereo not given) | 12.1% (inactive)
14 | COCC1CCN(C(=O)CCc2nnc(C3(c4ccc(Cl)cc4)CCC3)o2)C1 (stereo not given) | 44% (active)
15 | COc1ccc(C(C)NC(=S)NC2CCCCC2)cc1OC (stereo not given) | -2.46% (inactive)
16 | COc1ccc(N=Nc2ccc(O)c(P(=O)(c3ccccc3)c3ccccc3)c2)cc1 | -8.38% (inactive)
17 | O=C(/C=C/NCc1ccc(F)cc1)c1ccccc1 | 53.1% (active)
18 | O=C(Nc1ccc(F)cc1)c1cccnc1N1CCOCC1 | -3.65% (inactive)
19 | CC(C)c1ccc(S(=O)(=O)N2CCN(C(=O)c3ccc(N4CCCC4)c([N+](=O)[O-])c3)CC2)cc1 | 21.7% (inactive)
20 | O=C(CN1C(=O)c2cccnc2Oc2ccc(Cl)cc21)Nc1ccc(F)cc1 | -3.07% (inactive)
21 | COc1ccccc1NC(=O)CSc1nnc(CNC(=O)c2ccccc2F)o1 | 1.71% (inactive)
22 | CC1CCN(S(=O)(=O)c2ccc3c(c2)n(C)c(=O)n3C)CC1 | 2.78% (inactive)
23 | Cc1cccc(NC(=O)NC2(C)CCS(=O)(=O)C2)c1 (stereo not given) | 1.38% (inactive)
24 | CCc1ccccc1NC(=S)Nc1cc(OC)c(NC(=O)C(C)C)cc1OC | -6.46% (inactive)
25 | Oc1cccc(/C=N/Nc2ccc(Cl)nn2)c1O | 43.2% (active)

Row | SMILES | max response
26 | CC(Oc1ccc(F)cc1)C(=O)N1CCN(c2ncccn2)CC1 (stereo not given) | -2.63% (inactive)
27 | O=C(CCN1CCN(C/C=C/c2ccccc2)CC1)Nc1ccccc1Cl | -2.77% (inactive)
28 | O=C(CNCc1ccc(F)cc1)Nc1ccccc1-c1ccccc1 | -4.19% (inactive)
29 | COc1ccc(-c2cc(C(=O)NCc3ccco3)no2)cc1OC | 8.2% (inactive)
30 | O=C(O)c1ccc(/C=N/Nc2nc(N3CCCCC3)nc(N3CCCCC3)n2)cc1 | -2.21% (inactive)
31 | COc1cc(CCC(=O)N2CCN(c3ccccc3Cl)CC2)cc(OC)c1OC | -5.65% (inactive)
32 | CCN(CC)S(=O)(=O)c1ccc(N2CCN(C)CC2)c(NC(=O)Nc2ccccc2F)c1 | -3.4% (inactive)
33 | O=C(NCc1ccco1)c1cc2sccc2n1Cc1ccc(F)cc1 | 45.3% (active)
34 | O=C(O)c1ccc2c(c1)C(=O)N(c1ccc(/C=C/C(=O)c3ccccc3)cc1)C2=O | 46.6% (active)
35 | Cc1ccnc(NC(=O)CCC(=O)N(CC(=O)NCc2ccccc2)Cc2ccco2)c1 | -2.62% (inactive)
36 | CC(C)NS(=O)(=O)c1ccc(OCC(=O)NC2CCCCCC2)cc1 | 1.29% (inactive)
37 | COc1ccccc1N(C)C(=O)c1cc(S(=O)(=O)N2CCc3ccccc32)cn1C | 0.704% (inactive)
38 | Cc1ccc2nc(C)cc(N/N=C/c3ccc(F)cc3)c2c1 | -2.09% (inactive)
39 | O=C(N/N=C\C1CC=CCC1)c1ccc(Br)o1 (stereo not given) | 29.4% (active)
40 | CCOC(=O)c1ccc(NC(=O)CSc2nnc(COc3ccccc3OC)n2C)cc1 | 4.99% (inactive)
41 | CC(C)Cc1nnc(NC(=O)CCc2ccccc2)s1 | -1.48% (inactive)
42 | COc1ccc(C)cc1NC(=O)Nc1ccccc1SC | 0.774% (inactive)
43 | O=C1/C(=C/c2ccc3c(c2)OCO3)Oc2cc(OCC(=O)N3CC(O)C[C@H]3C(=O)O)ccc21 (stereo not given in full) | 0.739% (inactive)
44 | CC(=O)CC(c1ccccc1)C1C(=O)Oc2ccccc2C1=O (stereo not given) | -3.15% (inactive)
45 | CCCN1CCC(=O)N(C(CSc2ccc(C)cc2)Cc2ccccc2)CC1 (stereo not given) | 7.93% (inactive)
46 | C/C(CCc1ccccc1)=N\NC(=O)c1ccc(CN2CCOCC2)cc1 | 6.88% (inactive)
47 | Cc1cccc(NS(=O)(=O)c2cc(Cl)ccc2Cl)n1 | -0.991% (inactive)
48 | O=C(O)c1ccc(Cn2c(=S)[nH]c3cc(Cl)ccc3c2=O)cc1 | -2.92% (inactive)
49 | O=C(CN1C(=O)c2ccccc2S1(=O)=O)NC1CCCCC1 | 3.93% (inactive)
50 | O=C(Nc1ccc(Br)cc1F)C1CC(=O)N(C2CCCCC2)C1 (stereo not given) | -2.46% (inactive)

Row | SMILES | max response
51 | CSc1ccc(/C=N/N2CCN(Cc3ccccc3Cl)CC2)cc1 | 16.6% (active)
52 | COc1ccc(CN2CC(C(=O)NCCc3ccc(Cl)cc3)CC2=O)cc1 (stereo not given) | -3.25% (inactive)
53 | CN(c1ccccc1)S(=O)(=O)c1cc(C(=O)OCC(=O)N2CCN(C(=O)c3ccco3)CC2)ccc1Cl | -1.38% (inactive)
54 | CCC(C(=O)OC)n1cnc2scc(-c3ccc(C)cc3)c2c1=O (stereo not given) | 0.506% (inactive)
55 | CN(C)c1ccc(/C=C2\NC(=S)N(Cc3ccccc3)C2=O)cc1 | 16.3% (active)
56 | CN(C)C(=O)c1ccc(NC(=O)c2ccccc2-c2ccccc2)cc1 | -3.02% (inactive)
57 | Cc1cccc(C(=O)N2CCc3c([nH]c4ccccc34)C2CC(C)C)n1 (stereo not given) | 26.8% (active)
58 | CC(Oc1cccc(Cl)c1)C(=O)NC1CC(C)(C)NC(C)(C)C1 (stereo not given) | -2.91% (inactive)
59 | CCOC(=O)/C(C#N)=C/c1cn(CCC(=O)O)nc1-c1ccc(Br)cc1 | -0.95% (inactive)
60 | COc1cccc2sc(NNC(=O)c3nc4ccccc4s3)nc12 | 12.4% (inactive)
61 | O=C(Nc1ccccc1F)c1ccccc1-c1ccccc1 | -1.34% (inactive)
62 | COc1ccccc1N1CCC(N2CCN(CC(C)(C)C)C(CCO)C2)CC1 (stereo not given) | 1.35% (inactive)
63 | COc1ccc(-c2csc(NC3OC(=O)c4ccccc43)n2)cc1 (stereo not given) | 20% (active)
64 | Brc1ccc(C2CC(c3ccccc3)=Nc3ccccc3N2)cc1 (stereo not given) | 43.8% (active)
65 | Cc1ccccc1C(OCCN(C)C)C1CCCCC1 (stereo not given) | -3.58% (inactive)
66 | COc1ccc(C(=O)C2CCCN(S(=O)(=O)c3cccc(C)c3)C2)c(C)c1 (stereo not given) | 1.12% (inactive)
67 | COc1cccc(NC(=O)CC(c2ccc(OC(C)C)cc2)c2ccccc2OC)c1 (stereo not given) | 2.51% (inactive)
68 | CC(c1ccccc1)n1c(NCCCn2ccnc2)nc2c1c(=O)[nH]c(=O)n2C (stereo not given) | -2.03% (inactive)
69 | Cc1ccccc1Nc1c([N+](=O)[O-])ccc2nonc12 | 0.319% (inactive)
70 | Cc1ccc(NC(=O)C(=O)NCc2ccc(/C=N/NC(=O)c3c(C)nc4cc(C)ccn34)o2)cc1 | 6.74% (inactive)
71 | O=C(Nc1ccc2c(c1)CCC2)c1ccc(Br)s1 | 72% (active)
72 | COc1ccc(C2=NS(=O)(=O)N(C)C(C(=O)N(C)Cc3ccccc3)=C2)cc1 | -2.93% (inactive)
73 | COc1ccc(C(=O)NC(=S)N2CCCCC2c2cccnc2)cc1OC (stereo not given) | 1.6% (inactive)
74 | CC1=C(C)CC(C(=O)NC(C)CCc2ccccc2)C(C(=O)O)C1 (stereo not given) | 12.4% (inactive)
75 | S=c1[nH]c(-c2cccs2)cn1-c1ccccc1 | 34.1% (active)

Row | SMILES | max response
76 | O=C1/C(=C\c2ccccc2Cl)SC(=S)N1CCC(=O)N1CCCc2ccccc21 | -2.48% (inactive)
77 | O=c1c([N+](=O)[O-])cccn1Cc1ccc(F)cc1Cl | -5.4% (inactive)
78 | S=C(NCc1ccco1)Nc1ccc2c(c1)OCCO2 | 69.9% (active)
79 | COc1cc(OC)c(OC)cc1/C=N/Nc1ncnc2c1[nH]c1ccc(C)cc12 | -3.15% (inactive)
80 | CC(CN1CCCCC1)OC(=O)c1ccccc1Cl (stereo not given) | 22.1% (active)
81 | O=C(Nc1ccc(-n2ccnc2P(=O)(O)c2ccccc2)cc1)c1ccccc1Br | 2.05% (inactive)
82 | CCCNC(=O)c1cnc(-c2ccccc2)nc1-c1ccccc1 | -6.13% (inactive)
83 | CC1CCCN(CC(O)COc2ccc3c(c2)OCO3)C1 (stereo not given) | 4.28% (inactive)
84 | Cc1ccc(F)c(NC(=O)CCOc2ccccc2C)c1 | 6.62% (inactive)
85 | Cc1onc(NC(=O)c2ccc([N+](=O)[O-])o2)c1Br | 60.9% (active)
86 | Cc1ccccc1OCC(=O)Nc1nnc(S(=O)(=O)N2CCCC2)s1 | 1.8% (inactive)
87 | CCn1c(SCC(=O)NNC(=O)c2ccc(OC)cc2)nnc1C(C)C | -1.89% (inactive)
88 | CSc1ccccc1-c1nnc(-c2ccc(Cl)cc2)o1 | 29% (active)
89 | O=C(Nc1nsc(-c2ccccc2)n1)c1ccncc1 | 15.5% (active)
90 | O=C(c1cc(-c2ccncc2)nc2ccccc12)N1CCC2(CC1)OCCO2 | 2.43% (inactive)
91 | CC(=O)Nc1ccc(C(=O)/C=C/c2ccc[nH]2)cc1 | 49.8% (active)
92 | Cc1ccc(S(=O)(=O)NCc2cn3ccsc3n2)c(C)c1 | 2.86% (inactive)
93 | COc1cc(C(=O)NCc2ccc3c(c2)cc(C)n3C)cc(OC)c1OC | -6.41% (inactive)
94 | CC(C)Nc1nnc(SCC(=O)/C=C2\N(C)c3ccccc3C2(C)C)s1 | 5.97% (inactive)
95 | COc1ccc(C(CCN2CCOCC2)c2c(OC)cc(OC)c3c2OC(=O)CC3c2ccc(OC)cc2)cc1 (stereo not given) | 3.67% (inactive)
96 | C=C1O[C@@](CO)(n2cnc3c(N)ncnc32)[C@H](O)[C@@H]1O | 1.03% (inactive)
97 | Cc1ccnc(NS(=O)(=O)c2ccc(NC(=O)c3oc4ccccc4c3C)cc2)n1 | 1.07% (inactive)
98 | CCCCCn1c(=O)c(C(=O)Nc2c(C)n(C)n(-c3ccccc3)c2=O)c(O)c2ccccc21 | -1.67% (inactive)
99 | COc1ccc(OCCCCN2CCC(C)CC2)cc1 | -5.4% (inactive)
100 | O=[N+]([O-])c1ccc2[nH]c3c(c2c1)CCCC3O (stereo not given) | -4.82% (inactive)
